This is a sample that favours compounds with a hit; in the whole collection about 7.8% have one here.
VACV Venus inh: inhibitors of vaccinia virus (Venus reporter); Vaccinia virus Venus reporter expression, fluorescence; Potency, µM (titrated, usually from 36.5 µM), for inactives: at the highest dose activity change, negative = inhibition, most hits filed as inhibitors; hit rate 0.46% among 330,000; calls by dose curve; tested in A549 cells; also: potency is read from the fitted curve at half-maximal effect; nearly all actives have a fitted effect of over 30% in size
LASV entry inh: blocks Lassa virus binding to or entry into cells. Lassa virus pseudotype entry inhibition, cell reporter. Potency, µM (series often up to 37.9 µM), inactives show at the top dose activity change, negative = inhibition, actives largely listed as inhibitors. hit rate 1.2% among 300,000. AID 540256; calls by dose curve; tested in HEK293 cells; also: potency is read from the fitted curve at half-maximal effect; nearly all actives have a fitted effect of over 50% in size
VACV mCherry inh: inhibitors of vaccinia virus infection (mCherry reporter signal); Vaccinia virus mCherry reporter infection, fluorescence; Potency, µM (titrated, usually from 36.5 µM), for the others: top-dose activity change, negative = inhibition, usual class: inhibitors; hit rate 0.63% among 310,000; AID 720579; calls by dose curve; tested in A549 cells; also: potency is read from the fitted curve at half-maximal effect; nearly all actives have a fitted effect of over 35% in size
HCV inh: blocks hepatitis C virus | Huh7.5.1 HCVcc-Cre infection, luciferase reporter, 44 h | Potency, µM (series often up to 41.8 µM), without a hit: at the top dose activity change, negative = inhibition, hits mostly inhibitors | hit rate 3.4% among 340,000; active = well fitted inhibition curve with a large enough effect; inconclusive = small, poorly fitted or top-dose-only effect, or another doubt; inactive = no such curve, though single readings can be large or run the other way; also: potency is read from the fitted curve at half-maximal effect
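Antiviral activity was scored by luciferase reporter output from cells infected with HCVcc-Cre (~0.5 moi) in presence of compound, 44 h infection period, cells seeded 1,000/well 4 h prior.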
Marburg entry inh: Marburg virus entry inhibition; Marburg virus pseudotyped entry inhibition, cell reporter; Potency, µM (highest dose often 37.8 µM), without a hit: at the highest dose activity change, negative = inhibition, usual class: inhibitors; hit rate 1.8% among 300,000; AID 540276; calls by dose curve; tested in HEK293 cells; also: potency is read from the fitted curve at half-maximal effect
HCMV antiviral: human cytomegalovirus inhibition; HFF cells, HCMV-luciferase reporter, 72 h; stronger effect = lower value; activity change, negative = inhibition, % at 57.5 µM; hit rate 4.5% among 410,000; AID 1259415; in the data active = activity change below about -60%; inconclusive = no clear call, values can overlap the other calls; inactive = above about -39%
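Human foreskin fibroblasts infected with luciferase-reporter HCMV at MOI 1 PFU/cell, compounds at two doses. Luciferase measured 72 h post infection; normalized to buffer-only basal and Salinomycin (10uM) controls.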
Starred values were filed as active, the others as inactive; i = inactive; ? = inconclusive; . = no result shown; [ ] = dose if it differs, or a comment. % is scaled to controls: 0 for no effect and ±100 for the full control effect.

SMILES | VACV Venus inh | LASV entry inh | VACV mCherry inh | HCV inh | Marburg entry inh | HCMV antiviral
COc1cc(CNCCN2CCOCC2)ccc1OCc1ccc(Cl)cc1 | -14% | -15% | . | 7.1µM* | ? | -35
NC(Cc1ccc(C(F)(F)F)cc1)c1csc(NC(=O)NCCc2ccccc2)n1 (stereo unspecified) | 11µM* | . | ? | . | . | -101*
COC(=O)c1sccc1S(=O)(=O)N(CC(=O)NCc1ccc(C)cc1)c1ccccc1 | -7% | -11%[46.1 µM] | -2% | . | . | 3
COc1ccc(Cl)cc1NC(=O)c1cnc2sc(N3CCOCC3)nn2c1=O | -19% | 26%[46.1 µM] | -14% | . | . | 32
Cc1ccc(Cl)cc1N1CCN(C(=O)c2noc(C)c2[N+](=O)[O-])CC1 | . | . | . | 10µM* | . | -105*
CC/C(C)=N/NC(=O)c1[nH]c2ccc(C)cc2c1-c1ccccc1 | -27% | ? | ? | 1% | ? | -3
CC(C)CCNC(=O)C1CCN(S(=O)(=O)c2ccc3c(c2)CC(C)N3C(=O)C2CCC2)CC1 (stereo unspecified) | -24% | -22%[46.1 µM] | -12% | -7% | -1%[46.1 µM] | -10
CN(C)c1ccc(/C=N/n2c(COc3ccccc3)n[nH]c2=S)cc1 | -9% | 0.92µM* | -9% | 16% | 5% | -26
S=C(NCCc1ccc(Cl)cc1)NC1CCCCC1 | -8% | ? | -23% | -26% | ? | 60
Nc1ccc(-c2nnn(Cc3ccccc3F)n2)cc1 | -3% | -16% | -12% | -14% | 28% | 2
CCCCN(CC)CCCNC(=O)c1ccc2c(c1)N(Cc1ccc(C)cc1)C(=O)c1ccccc1S2 | ? | ? | 13µM* | . | . | -98*
O=C(CNC(=O)c1ccccc1F)OCc1cc(=O)n2nc(C3CC3)sc2n1 | -4% | 9%[46.1 µM] | -2% | . | . | -6
OC(COCC1COc2ccccc2O1)CN1CCN(c2ccccn2)CC1 (stereo unspecified) | 10% | -12%[46.1 µM] | ? | ? | -5%[46.1 µM] | -66*
COc1ccc(-c2cc(-c3cccs3)c(C#N)c(SCC(=O)NCc3ccccc3)n2)cc1 | -13% | ? | -10% | -29% | ? | 10
O=C1[C@@H]2[C@H]3[C@H](O)[C@H](O)CC(=NOC[C@@H](O)COCc4ccco4)[C@@H]3CC[C@H]2C(=O)N1C1CCCCC1 | . | . | . | . | -22%[14.2 µM] | .
Cc1ccc(Nc2ncc(C(=O)N3CCN(c4cccc(Cl)c4)CC3)c3ccccc23)cc1Cl | -12% | -12%[46.1 µM] | -15% | . | -20%[46.1 µM] | 24
COc1ccc(OC)c(/C=C/C(=O)N2CCCc3ccccc32)c1 | -12% | ? | i | 10µM* | ? | -31
COc1cc(C(=O)OCC(=O)c2c[nH]c3ccccc23)ccc1OCC(=O)N1CCOCC1 | . | ? | . | -24% | -14% | -64*
CC(NC(=O)CN(C)Cc1nc2ccccc2c(=O)[nH]1)c1ccccc1 (stereo unspecified) | 4% | -19% | -7% | -8% | 3% | 12
CC1CCCCN1CCNC(=O)c1ccc2c(=O)n(CCc3ccccc3)c(=O)[nH]c2c1 (stereo unspecified) | -11% | ? | -14% | 11µM* | ? | 33
CN(c1ccc(NC(=O)Nc2ccc(OC(F)(F)F)cc2)cc1)c1ccnc(Nc2cccc(S(N)(=O)=O)c2)n1 | . | 25µM* | . | . | . | .
O=C(Nc1ccc(Oc2cccnc2)cc1)c1ccccc1Cl | -9% | 0%[46.1 µM] | i | ? | -1%[46.1 µM] | ?
Cc1noc(C)c1C(=O)OCC(=O)Nc1cccc(S(=O)(=O)N(C)C)c1 | -17% | 2% | -1% | 6% | 19% | -30
CC(=O)Nc1ccccc1OCC(=O)c1cc(C)n(Cc2cccs2)c1C | . | -30% | . | ? | ? | -94*
O=C(NC1(C(F)(F)F)Oc2ccc(Cl)cc2O1)N1CCC2(CC1)OCCO2 (stereo unspecified) | -21% | -25% | ? | ? | ? | -6
SMILES | VACV Venus inh | LASV entry inh | VACV mCherry inh | HCV inh | Marburg entry inh | HCMV antiviral
CCOC(=O)C1(Cc2cccc(OC)c2)CCN(Cc2cccc(O)c2)CC1 | -7% | -15% | -6% | -19% | ? | -30
Cn1nccc1C(=O)NCC1CCC2(CCN(Cc3cccc4ncccc34)CC2)O1 (stereo unspecified) | 1% | . | -4% | . | . | .
Cc1cccc(OCC(=O)Nc2ccc3c(c2)N(C)C(=O)c2ccccc2S3)c1 | -14%[7.34 µM] | ? | -17%[7.34 µM] | . | . | 7
COc1ccc(C(=O)Nc2ccc(NC(=O)c3ccccc3)cc2)cc1S(=O)(=O)N1CCOCC1 | -8% | . | -12% | ? | ? | ?
Cc1oc(-c2ccc(Cl)cc2)nc1CN1CCC(C(=O)NCCCN2CCN(c3cccc(Cl)c3)CC2)CC1 | 14µM* | ? | ? | . | ? | ?
CC(C)(C)c1cc(CCC(=O)NNC(=O)c2ccco2)cc(C(C)(C)C)c1O | -19% | 1% | -20% | ? | 8.9µM* | -27
CN(C)S(=O)(=O)c1cccc(NC(=O)c2ccc(N3CCCC3=O)cc2)c1 | . | . | . | 22µM* | . | 9
O=C(NCCN1CCOCC1)c1cc(Sc2ccccc2Cl)nc2ccccc12 | . | -29% | . | ? | -31% | -61*
COc1ccc(-c2ccc(OC)c([C@H]3[C@H]4C=CC[C@@H](C)[C@@H]4C(=O)N3Cc3ccccc3)c2)cc1OC | ? | . | -17% | -5%[8.37 µM] | . | 37
COc1cccc(/C=N/Nc2snc(SC)c2C#N)c1O | 7.9µM* | ? | 10µM* | ? | ? | -98*
CCN(CC)S(=O)(=O)c1ccc(NC(=O)c2cc3ccc4cccnc4c3[nH]2)cc1 | -4% | 10%[46.1 µM] | -4% | . | . | ?
COc1cc(CNCCCN2CCOCC2)cc(Br)c1OCc1ccc(Cl)cc1 | . | . | . | 1.8µM* | . | -99*
CCOC(=O)C1NNN2C3CCCCC3C(N3CCN(C4CCCCC4)CC3)NC12 (stereo unspecified) | . | . | . | . | 5%[46.1 µM] | .
CCC1CN(CCNC(=O)c2ccccc2-n2cccn2)Cc2cc(OC)ccc2O1 (stereo unspecified) | -2% | . | -15% | . | . | .
CC(C)OCCCNC(=O)CN1C(=O)c2ccccc2Sc2ncccc21 | -2% | 4%[46.1 µM] | i | . | . | -23
Cn1nc([N+](=O)[O-])nc1Oc1ccc2ccccc2c1 | . | 0% | . | 8% | -7% | -65*
CCOC(=O)c1c(-c2ccccc2)csc1NC(=O)CSc1ccccc1 | 0% | ? | -11% | -16% | ? | -4
Cc1cc(NC(=O)c2c(F)cccc2Cl)n(-c2nc3ccccc3[nH]2)n1 | ? | ? | -22%[1.46 µM] | 14µM* | ? | ?
COc1c2ccccc2nn1CCCCCO | . | . | . | . | . | 3
C/C(=N\Nc1ccccn1)c1ccc(OC(F)F)cc1 | ? | . | ? | 8.9µM* | ? | 34
N=c1c(-c2nc3ccccc3[nH]2)cc(C(=O)c2ccco2)nn1-c1ccccc1 | . | -8% | . | 7.9µM* | ? | ?
Cc1ccc(S(=O)(=O)c2nnn3c2nc(N2CCCC(C)C2)c2cc(Cl)ccc23)cc1C (stereo unspecified) | -14% | . | -2% | . | -15%[46.1 µM] | 9
CCn1c2ccccc2c2cc(/C=N/NC(=O)c3ccncc3)ccc21 | -27% | 5.6µM* | ? | ? | ? | 6
